Laboratory results from PubChem BioAssay AID743172 (National Center for Advancing Translational Sciences (NCATS), 2013).
Values joined by “and” are separate entries in the source; they are usually repeats but may differ in a detail not shown here. Equal entries are not always repeated. Results filed as inconclusive are left out. Active and inactive are the calls of the source. Calls come from the whole dose curve; as a rule, active = well fitted activation curve with a large enough effect; inconclusive = small, poorly fitted or top-dose-only effect; inactive = no such curve, though single readings can be large or run the other way.

experiment: Extended Characterization of HPGD Inhibitors: PGE2 Assay in LNCaP Cells; details: PGE2 HTRF level, 16 h; series mostly up to 100 µM; PGE2 level, % of control (higher = increase): at the top concentration
Text: The central role of HPGD is to inactivate prostaglandins such as prostaglandin E2 (PGE2) or prostaglandin D2 (PGD2). These prostaglandins are involved in a number of processes, including inflammation, differentiation, and cellular signaling, which makes HPGD an important target for pharmacological intervention. A number of prostaglandins of particular biological interest have been identified as substrates of HPGD. […] Over-production of PGE2 has been reported to promote tumor-associated neovascularization, cell proliferation, and tumor growth. […] In this orthogonal assay, we set out to measure if compounds were able to increase PGE2 production NIH Chemical Genomics Center [NCGC] NIH Molecular Libraries Probe Centers Network [MLPCN] MLPCN Grant: MH084681 Assay Submitter (PI): Structural Genomics Consortium
A549 cells, LNCaP cells or media were dispensed in 384-well plates (ProxiPlate-384 Plus, PerkinElmer, Shelton, CT) at 5,000 cells/9.9 uL/well using a CappAero384 multichannel pipette (Odense, Denmark). Separately on the plate, 10 uL of PGE2 calibration standards at a starting assay concentration of 5,000 pg/mL (1:2 dilution, 12-points, n = 1, prepared in media, Cisbio, Bedford, MA) were dispensed. Compounds (100 nL, final concentration range from 41.9 nM to 100 uM) were transferred using an ATS Acoustic Liquid Dispenser (EDC Biosystems, Fremont, CA). After being mixed using an automated liquid handler (CyBio, Jena, Germany), samples were incubated (37 deg C, 5% CO2, under a humidified atmosphere) for 16 hours. PGE2 labeled conjugates were added to each well, first 5 uL of PGE2-d2, followed by 5 uL of anti-PGE2-cryptate, centrifuged (1,500 rpm, 15 sec) and incubated (RT, protected from light) for 5 hours. Time-resolved fluorescence intensity (320 nm excitation, 615 and 665 nm emission) was measured using an Envision plate reader (PerkinElmer). Data was expressed as the ratio of 665 nm/615 nm emissions. Concentration (pg/mL) of samples were calculated from a 4-parameter logistic calibration curves of the PGE2 standards.

Compound	Potency	PGE2 level, % of control (higher = increase)
Fc1ccc(CSc2nc3ncc(Br)cc3[nH]2)cc1	35.2 µM (active)	
CCCCn1cnc2cc(C(=O)N3CCCCC3)ccc21	4.43 µM (active)	
COc1ccc(CSc2nc3ncc(Br)cc3[nH]2)cc1F	22.2 µM (active)	
Cc1ccccc1CSc1nc2ncc(Br)cc2[nH]1	22.2 µM (active)	
FC(F)(F)c1ccc(CSc2nc3ncc(Br)cc3[nH]2)cc1	44.3 µM (active)	
FC(F)(F)c1cccc(CSc2nc3ncc(Br)cc3[nH]2)c1	35.2 µM (active)	
Cc1cc(-c2nnc3n2CCCCC3)c(C)n1-c1ccc(C(F)(F)F)cc1	3.52 µM (active)	
COc1cccc(-n2cnc3cc(C(=O)N4CCCCC4)ccc32)c1	0.28 µM (active)	
COc1ccccc1-n1cnc2cc(C(=O)N3CCCCC3)ccc21	1.76 µM (active)	
Cc1ccc(-n2cnc3cc(C(=O)N4CCCCC4)ccc32)cc1	0.443 µM (active)	
Cc1cccc(-n2cnc3cc(C(=O)NC(C)(C)C)ccc32)c1		115% (inactive)
Cc1cccc(-n2cnc3cc(C(=O)N4CCC(c5ccccc5)CC4)ccc32)c1		147% (inactive)
Cc1cc(-c2nnc3n2CCCCC3)c(C)n1-c1ccc(Cl)c(Cl)c1	0.352 µM (active)	
Cc1cc(-c2nnc3n2CCCCC3)c(C)n1-c1cccc2ccccc12	884 nM (active) and 1.76 µM (active)	
Brc1cnc2nc(SCc3ccccc3)[nH]c2c1	44.3 µM (active)	
N#Cc1ccccc1CSc1nc2ncc(Br)cc2[nH]1	35.2 µM (active)	
